Measurements from PubChem BioAssay AID1159580 (chemical genetic matrix, 2015).
“And” between values parts separate entries of the source, which are not always exact repeats. Identical values can stand only once. In all, about 5,500 compounds went through this assay and about 2,000 (36%) were called active. Another 18% or so got no clear call; they are omitted. Rule as the data show it: active = normalized growth mostly below about 0.91 (no sharp cut-off); inconclusive = no clear call, values can overlap the other calls; inactive = mostly above about 0.92. This is one part of the list.

Assay: chemical genetic growth profiling, strain panel (AID 1159580);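 also: tested at 20 µM; growth read once vehicle control cultures reached saturation at 30 °C; 1 = growth at the plate median or of vehicle wells; lower values mean less growth of the strain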
Conditions: S. cerevisiae deletion strains, growth OD

Measured: normalized growth

CC(C)=CCCC1(C)C=Cc2c(O)c3c(c(CC=C(C)C)c2O1)OC12C(=CC4CC1C(C)(C)OC2(C/C=C(/C)C(=O)O)C4=O)C3=O (configuration not stated)
active: locus YAL013W, strain DEP1, stronger effect = lower value 0.887 | locus YAL026C, strain drs2, stronger effect = lower value 0.895 | locus YAL030W, strain snc1, stronger effect = lower value 0.925 | locus YBL061C, strain skt5, stronger effect = lower value 0.87 | locus YBR009C, strain hhf1, stronger effect = lower value 0.803 | locus YBR023C, strain chs3, stronger effect = lower value 0.84 | locus YBR231C, strain swc5, stronger effect = lower value 0.559 | locus YBR279W, strain paf1, stronger effect = lower value 0.815 | locus YCL011C, strain gbp2, stronger effect = lower value 0.835 | locus YCL016C, strain dcc1, stronger effect = lower value 0.853 | locus YCL061C, strain MRC1, stronger effect = lower value 0.907 | locus YDL035C, strain GPR1, stronger effect = lower value 0.736 | locus YDL074C, strain BRE1, stronger effect = lower value 0.691 | locus YDL192W, strain arf1, stronger effect = lower value 0.901 | locus YDR069C, strain doa4, stronger effect = lower value 0.821 | locus YDR137W, strain rgp1, stronger effect = lower value 0.713 | locus YDR162C, strain NBP2, stronger effect = lower value 0.296 | locus YDR297W, strain sur2, stronger effect = lower value 0.889 | locus YDR318W, strain mcm21, stronger effect = lower value 0.879 | locus YDR335W, strain msn5, stronger effect = lower value 0.902 | locus YDR388W, stronger effect = lower value 0.897 | locus YDR392W, strain spt3, stronger effect = lower value 0.223 | locus YDR502C, strain sam2, stronger effect = lower value 0.849 | locus YEL003W, strain gim4, stronger effect = lower value 0.863 | locus YEL061C, strain CIN8, stronger effect = lower value 0.881 | locus YER015W, strain faa2, stronger effect = lower value 0.785 | locus YER155C, strain BEM2 (second series), stronger effect = lower value 0.758 | locus YER155C, strain BEM2, stronger effect = lower value 0.83 | locus YER167W, strain BCK2, stronger effect = lower value 0.874 | locus YFR010W, strain ubp6, stronger effect = lower value 0.891 | locus YGL086W, strain mad1, stronger effect = lower value 0.892 | locus YGL173C, strain kem1, stronger effect = lower value 0.82 | locus YGL248W, strain PDE1, stronger effect = lower value 0.791 | locus YGL253W, strain hxk2, stronger effect = lower value 0.877 | locus YGR135W, strain pre9, stronger effect = lower value 0.885 | locus YGR229C, strain SMI1, stronger effect = lower value 0.244 | locus YHR013C, strain ard1, stronger effect = lower value 0.605 | locus YHR027C, strain rpn1, stronger effect = lower value 0.894 | locus YHR129C, strain ARP1, stronger effect = lower value 0.808 | locus YHR142W, strain chs7, stronger effect = lower value 0.818 | locus YHR200W, strain rpn10, stronger effect = lower value 0.914 | locus YIL066C, strain RNR3, stronger effect = lower value 0.606 | locus YIL125W, strain kgd1, stronger effect = lower value 0.927 | locus YJL095W, strain BCK1 (second series), stronger effect = lower value 0.871 | locus YJL095W, strain BCK1, stronger effect = lower value 0.732 and 0.878 | locus YJL129C, strain trk1, stronger effect = lower value 0.653 | locus YJL164C, strain tpk1, stronger effect = lower value 0.758 | locus YJL166W, strain qcr8, stronger effect = lower value 0.77 | locus YJL187C, strain SWE1 (second series), stronger effect = lower value 0.838
inactive: locus YAL021C, strain ccr4, stronger effect = lower value 0.954 | locus YBR021W, strain FUR4, stronger effect = lower value 0.99 | locus YBR171W, strain sec66, stronger effect = lower value 0.979 | locus YBR229C, strain ROT2, stronger effect = lower value 0.988 | locus YCL029C, strain bik1, stronger effect = lower value 0.987 | locus YCL069W, strain vba3, stronger effect = lower value 0.945 | locus YCR088W, strain abp1, stronger effect = lower value 0.943 | locus YDL005C, strain med2, stronger effect = lower value 0.959 | locus YDL040C, strain nat1, stronger effect = lower value 0.959 | locus YDL101C, strain DUN1, stronger effect = lower value 0.894 | locus YDL185W, strain tfp1, stronger effect = lower value 0.986 | locus YDR001C, strain nth1, stronger effect = lower value 0.952 | locus YDR101C, strain arx1, stronger effect = lower value 0.93 | locus YDR150W, strain NUM1, stronger effect = lower value 0.932 | locus YDR159W, strain sac3, stronger effect = lower value 0.957 | locus YDR195W, strain ref2 1.11 | locus YDR334W, strain swr1, stronger effect = lower value 0.916 | locus YEL037C, strain rad23, stronger effect = lower value 0.967 | locus YEL061C, strain CIN8 (second series), stronger effect = lower value 0.935 | locus YER016W, strain bim1, stronger effect = lower value 0.967 | locus YER110C, stronger effect = lower value 0.98 | locus YER111C, strain swi4, stronger effect = lower value 0.977 | locus YGL078C, strain dbp3, stronger effect = lower value 0.965 | locus YGL167C, strain pmr1, stronger effect = lower value 0.915 | locus YGL227W, strain vid30, stronger effect = lower value 0.985 | locus YGL240W, strain doc1, stronger effect = lower value 0.966 | locus YGR252W, strain gcn5, stronger effect = lower value 0.882 | locus YHR079C, strain IRE1 (second series), stronger effect = lower value 0.98 | locus YHR079C, strain IRE1, stronger effect = lower value 0.89 | locus YHR094C, strain hxt1, stronger effect = lower value 0.983 | locus YIL073C, strain SPO22, stronger effect = lower value 0.796 | locus YIR030C, strain dcg1, stronger effect = lower value 0.967 | locus YJL092W, strain hpr5, stronger effect = lower value 0.946 | locus YJL115W, strain asf1, stronger effect = lower value 0.951 | locus YJL134W, strain LCB3, stronger effect = lower value 0.982 | locus YJL154C, strain vps35, stronger effect = lower value 0.983 | locus YJL168C, strain set2, stronger effect = lower value 0.98
0.85 (active) and 0.869 (inactive): locus YHR030C, strain SLT2, stronger effect = lower value
